Experimental findings from article PMC7819943, “Rice protein-binding microarrays: a tool to detect cis-acting elements near promoter regions in rice” are described below.

Over roughly 35,000 sequences, “fluorescence intensity (a.u.)” has its median near 10,000; the highest 2% begin near 52,000. This is one part of a sample in which the highest values are shown more often than they occur.

This experiment addresses T1, OsWOX13 (Oryza sativa, UniProt Q5QMM3 1-267).
T1 sequence: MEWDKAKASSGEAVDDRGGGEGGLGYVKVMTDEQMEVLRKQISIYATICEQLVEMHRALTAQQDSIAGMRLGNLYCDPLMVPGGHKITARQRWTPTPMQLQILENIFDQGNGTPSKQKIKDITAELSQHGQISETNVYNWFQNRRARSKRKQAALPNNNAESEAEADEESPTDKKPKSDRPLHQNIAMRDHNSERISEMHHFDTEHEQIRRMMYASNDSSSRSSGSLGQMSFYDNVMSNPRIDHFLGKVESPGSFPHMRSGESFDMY
Briefly: protein-binding microarray (RPBM); PBS, 2% BSA, 51.3 ng/ul salmon testes DNA, 50 uM zinc acetate, 200 nM TF, 25 C, 1 h; high values mean tight binding. The conditions noted are these: protein: recombinant; tags: N-terminal polyhistidine and DsRed monomer fusion (pET32a); label: CyDye5-dUTP incorporated in the synthesized complementary strand; 3' TTTTT single-stranded linker to array surface; dsDNA, one strand shown. The gist of the method:
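The binding signal for each feature is its fluorescence intensity in arbitrary units. An Axon 4000B scanner was used to read a custom Agilent array that had been made double-stranded with Cy5-dUTP primer extension, blocked with 2% BSA, incubated at 25 °C for 1 h with 200 nM protein in PBS, 2% BSA, salmon testes DNA and 50 µM zinc acetate, and washed. The protein was an N-terminal polyhistidine–DsRed transcription factor fusion from E. coli BL21-CodonPlus, purified on Ni–NTA.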
For “AATTTACGATTGATTATTCATTCAGTGAGGCGCATGCGGTCGGAGTCACCTAGTGCAG”, the binding signal is 32700 fluorescence intensity (a.u.).

For “AAATGAGATGACAATGATGATGATGATGGTTTCATCACCCCGGAGTCACCTAGTGCAG”, the binding signal is 4620 fluorescence intensity (a.u.).

With “TACAATCACATTCAATTTGAAAAGAGAAGATGGCTCTTGGCGGAGTCACCTAGTGCAG”, the binding signal was 9800 fluorescence intensity (a.u.).

Regarding “GAGGCCAATCAGGTTGATGATGAAGAGGATGATTTCAGCGCGGAGTCACCTAGTGCAG”, the binding signal was 18200 fluorescence intensity (a.u.).

Turning to “CATCAATCATGATTGAAGATGATTCAAGGTTGAGAGGACCCGGAGTCACCTAGTGCAG”, the binding signal is 53900 fluorescence intensity (a.u.).

In the case of “ATTTAGACAGGTTCCAACCTCCTTGATAACAGTTAAAACCCGGAGTCACCTAGTGCAG”, the binding signal was 7950 fluorescence intensity (a.u.).

Take “TTTTAGGTTAATTACTTCTATTGGTCAACTCAATATGCAGCGGAGTCACCTAGTGCAG”: the binding signal is 5660 fluorescence intensity (a.u.).

Consider “TGACTCTTATTTAACGACTGATTGTTGTCAAGATAATGAACGGAGTCACCTAGTGCAG”, for which the binding signal is 3770 fluorescence intensity (a.u.).

For “CGTACAATATTAATTAAAGTGTTTAAGAAACAGAGACTAGCGGAGTCACCTAGTGCAG”, the binding signal is 3740 fluorescence intensity (a.u.).

Take “AAGGAAAATTAATAGCATACAGGCATGCATTTACGTACTTCGGAGTCACCTAGTGCAG”: the binding signal was 5500 fluorescence intensity (a.u.).

As for “CCATGTGATTGACGATGCTCTTATTAACTTCTAACTTGACCGGAGTCACCTAGTGCAG”, the binding signal was 47000 fluorescence intensity (a.u.).

With “GCTGACGTAGATAATCTTATGCTTTCAAATTTTACGATAGCGGAGTCACCTAGTGCAG”, the binding signal was 5670 fluorescence intensity (a.u.).

Turning to “ACTTTCTGTCAATTAGCCATTAGGTCAGTAGCCCAAAGTCCGGAGTCACCTAGTGCAG”, the binding signal is 24300 fluorescence intensity (a.u.).

As for “TTCATGATATCAATTTATGAGCATCAAAAGATTACCATGCCGGAGTCACCTAGTGCAG”, the binding signal is 6980 fluorescence intensity (a.u.).

Take “TCTGCTTAAAAGGATGATTAAATTTTAGATTAAAGTGGCGCGGAGTCACCTAGTGCAG”: the binding signal is 10200 fluorescence intensity (a.u.).

For “CTGATGATTAGATTTATCATGCTTCCGCGCTTCAAAAGGGCGGAGTCACCTAGTGCAG”, the binding signal was 53400 fluorescence intensity (a.u.).

Consider “TCAGATTAGTTGACTAGCAAGCTACTCCTAGTACAGGTTACGGAGTCACCTAGTGCAG”, for which the binding signal was 6290 fluorescence intensity (a.u.).

For the sequence “TAATTATTGACTAATATATTAATTAATATAATGTAATTTACGGAGTCACCTAGTGCAG”, the binding signal was 22700 fluorescence intensity (a.u.).

On to “TGTTTATAACTGTAATGACATATAAGCACCACATAGGGGCCGGAGTCACCTAGTGCAG”, for which the binding signal is 5560 fluorescence intensity (a.u.).

On to “GATTAATCCAATTGACTTTGATGAGGATGTGCCACTATTTCGGAGTCACCTAGTGCAG”, for which the binding signal is 6820 fluorescence intensity (a.u.).

Consider “AGTTTTCTGTTCAATGATTTGGTTGAATCAAATTGTTCCTCGGAGTCACCTAGTGCAG”, for which the binding signal was 4400 fluorescence intensity (a.u.).

Turning to “CAGCCCTTAATTGAATTTGGCCCAGCTAGTTCCCGGGCCCCGGAGTCACCTAGTGCAG”, the binding signal was 30600 fluorescence intensity (a.u.).

Take “GTTGATTGGGTAAATCATATGATCGTAATGTATTGTGAATCGGAGTCACCTAGTGCAG”: the binding signal was 64600 fluorescence intensity (a.u.).

In the case of “CCTTTTAATTGAAAAGCTCCTTATTGGCTTCCCACCTAAGCGGAGTCACCTAGTGCAG”, the binding signal was 46900 fluorescence intensity (a.u.).

Consider “CTAATTAATTTGTTCCCTTAATTGGCACTTTGAATCTAAGCGGAGTCACCTAGTGCAG”, for which the binding signal is 58300 fluorescence intensity (a.u.).

As to “GTATTGTGATTTGTGAATCAGTGAATATGTGAATGTGATTCGGAGTCACCTAGTGCAG”, the binding signal was 13200 fluorescence intensity (a.u.).

In the case of “ACAATTTGATTGCTTCCTTTCAACATTGTGGTTGGTGATCCGGAGTCACCTAGTGCAG”, the binding signal was 30500 fluorescence intensity (a.u.).

For the sequence “TTGTAAATGACTGATTTGGATGTGAATTAATCGTTGTTGTCGGAGTCACCTAGTGCAG”, the binding signal is 28400 fluorescence intensity (a.u.).

Consider “ATAAATGATTGGAGGATTTGTTGTGACTTTTCCACAATGTCGGAGTCACCTAGTGCAG”, for which the binding signal is 58200 fluorescence intensity (a.u.).

“ATGTGTAAATTGAATTAATGGAGTTGGTTGTGAAATCGTTCGGAGTCACCTAGTGCAG”: the binding signal was 25300 fluorescence intensity (a.u.).

Turning to “GGTGATTTGATTCAAATTCAATCCGATCCTTTGTTGGTTTCGGAGTCACCTAGTGCAG”, the binding signal was 53400 fluorescence intensity (a.u.).

Take “GACTGGGAGGATGAGGGGTGGGTGGGTGTGGCTGCTTCTGCGGAGTCACCTAGTGCAG”: the binding signal is 4110 fluorescence intensity (a.u.).

For the sequence “CGATCTAATTGTGAATCCTCTACCCTAGAGGACCTCCTATCGGAGTCACCTAGTGCAG”, the binding signal was 4020 fluorescence intensity (a.u.).

For the sequence “AGTTTTAGCCTAAATTGGGTAAATTATATTTTAACCGTAACGGAGTCACCTAGTGCAG”, the binding signal was 11600 fluorescence intensity (a.u.).

On to “TCAGTAACATTATTGGTTAAATTTTAAATTTTGAATAGGCCGGAGTCACCTAGTGCAG”, for which the binding signal was 5870 fluorescence intensity (a.u.).

“AATTGTTTGATTGAAATTAATGTACTCTTGAATGGATAAACGGAGTCACCTAGTGCAG”: the binding signal was 32600 fluorescence intensity (a.u.).

Turning to “GCTGACTAATTATGTAACAGGGGTCAAACAAGTAGGTGGACGGAGTCACCTAGTGCAG”, the binding signal is 20400 fluorescence intensity (a.u.).

Turning to “GGTAGAAATAAGGATTGATTGAGATTCACCTACCTTTTCTCGGAGTCACCTAGTGCAG”, the binding signal is 37500 fluorescence intensity (a.u.).

With “TCCACCGCGACATGTGATTGGAGGTAAGAGCATGTGAACCCGGAGTCACCTAGTGCAG”, the binding signal is 5650 fluorescence intensity (a.u.).

As for “GCTCCTGATTTGCCTGATCAGATCAACAGATTAGCATGATCGGAGTCACCTAGTGCAG”, the binding signal is 23600 fluorescence intensity (a.u.).

With “GAGATTGATTGCATATCAGAAGTAAATGATTTCAACAGATCGGAGTCACCTAGTGCAG”, the binding signal is 54400 fluorescence intensity (a.u.).

In the case of “GCAGAAATGATTGCACTTCAATTATTGAGTAAAACAGATTCGGAGTCACCTAGTGCAG”, the binding signal was 30000 fluorescence intensity (a.u.).

As for “ATTGATTTGAATTCCAAATTTGTAATGATGTTGATCACCTCGGAGTCACCTAGTGCAG”, the binding signal is 39400 fluorescence intensity (a.u.).

In the case of “CTTTGTAATTGGAGTCAATCAAATTGAATGATTTCCCTTTCGGAGTCACCTAGTGCAG”, the binding signal was 58900 fluorescence intensity (a.u.).

As to “AAATGTGATTTTGTAATTTCCCCTTTGAATTTTCATCAAACGGAGTCACCTAGTGCAG”, the binding signal is 8970 fluorescence intensity (a.u.).
